Most compounds without a hit are left out; they make up all but 4.6% or so of the library.
D1 antag: Antagonist of Human D 1 Dopamine Receptor: qHTS; 360,000 compounds, 3.2% hits; HEK293 TREx D1 cells, calcium flux, dopamine EC80; hits give low values; activity change, negative = inhibition, % at 10 µM; in the data active = activity change below about -30%; note: % is set by controls: 0 for no effect and ±100 for the full control effect
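Antagonism measured as reduced calcium response to an EC80 dopamine addition following 180 s compound pre-read; cells were inducible HEK293 Trex D1 plated overnight at 30 C, read kinetically at 1 cycle/sec.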
TRHR enhancer: qHTS for Small Molecule Agonists and Allosteric Enhancers of Human TRH Receptor: Primary Screen for Enhancers; TRHR cells, fluo-8 calcium fluorescence, EC20 TRH enhancement; 360,000 compounds, 0.66% hits; enhancement, % at 2 µM; in the data active = enhancement above about 30%; note: 0% is about no effect
Target sequence (P34981 whole entry, looked up): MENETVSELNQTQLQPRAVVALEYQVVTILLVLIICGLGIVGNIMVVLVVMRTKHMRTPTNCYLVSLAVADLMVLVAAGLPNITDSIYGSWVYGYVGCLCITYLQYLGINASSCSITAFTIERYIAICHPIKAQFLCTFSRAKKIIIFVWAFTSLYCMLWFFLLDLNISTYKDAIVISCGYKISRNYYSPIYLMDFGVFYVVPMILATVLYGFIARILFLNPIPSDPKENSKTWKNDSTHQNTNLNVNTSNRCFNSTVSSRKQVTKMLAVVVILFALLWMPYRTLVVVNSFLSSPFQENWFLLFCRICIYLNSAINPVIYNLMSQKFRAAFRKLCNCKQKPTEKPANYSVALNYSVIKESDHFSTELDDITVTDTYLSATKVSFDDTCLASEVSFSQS
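Enhancer read-out: after compound pinning and an initial kinetic agonist-mode read, an EC20 of TRH (10 nM final) was injected and fluo-8 calcium signal (Ex 480/Em 530) followed at 1 s/cycle for 100 cycles in TRHR-expressing cells.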
D1 potentiator: Potentiators of Human D1 Dopamine Receptor: qHTS. D(1A) dopamine receptor (Homo sapiens), P21728. 360,000 compounds, 0.036% hits. AID 504651, 2011. potentiation, % at 10 µM. HEK293 TREx D1 cells, calcium flux, dopamine EC20 potentiation; in the data active = potentiation above about 30%; note: 0% is about no effect
TRHR agonist: qHTS for Small Molecule Agonists and Allosteric Enhancers of Human TRH Receptor: Primary Screen for Agonists. TRHR cells, calcium flux fluo-8, FDSS agonist mode. activation, % at 2 µM. 360,000 compounds, 0.18% hits. AID 493084, 2011; note: 0% is about no effect
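Fluo-8-loaded TRHR cells; 10 s baseline, compound added, kinetic Ca2+ fluorescence read 1/s, agonist mode.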
D1 ag: Allosteric Agonists of the Human D1 Dopamine Receptor: qHTS; HEK293 T-REx D1 cells, calcium flux, agonist mode; activation, % at 2 µM; AID 504660, 2011; 360,000 compounds, 1% hits; D(1A) dopamine receptor (Homo sapiens), P21728; note: 0% is about no effect
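Agonism was scored from calcium flux recorded over 180 s (1 read/s) after pintool compound addition, following a 10-cycle baseline. Cells were inducible force-coupled HEK293 TREx D1, plated overnight at 30 C and loaded with no-wash calcium dye.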
An asterisk follows results filed as active; . = not tested or not shown. Cut-off read from the data, not from the text of the source, unless noted: active = activation above about 30%; inactive = the rest.

SMILES	D1 antag	TRHR enhancer	D1 potentiator	TRHR agonist	D1 ag
CCCOC(=O)c1ccc(NC(=O)Cn2nnc3sc4c(c3c2=O)CCC(C(C)(C)C)C4)cc1 (stereo unspecified)	4	5	5	1	0
COCCNC(=O)c1c(N)n(CCCn2ccnc2)c2nc3ccccc3nc12	-47*	17	-9	0	1
CS(=O)(=O)N1CCC(C(=O)Nc2cc(Cl)ccc2Cl)CC1	2	4	1	-1	1
O=C(COc1ccc2ccc(=O)oc2c1)N1CC[C@@]2(O)CCCC[C@H]2C1	-49*	-3	-10	0	0
Cc1ccccc1NC(=O)c1ccc(NS(=O)(=O)c2cc(C(C)(C)C)cc(C)c2C)cc1	-85*	0	-5	0	0
COc1ccc(OC)c(-c2csc(NC(=O)Cc3ccccc3OC)n2)c1	-11	17	.	1	4
CC1CCCN(CCOCCOc2ccc(Br)cc2Cl)C1 (stereo unspecified)	-32*	0	-10	0	26
CN(C)c1nc(N)nc(CSc2nnnn2-c2ccc(F)cc2)n1	7	38*	-3	0	4
Cc1ccc(-n2c(C)cc(/C=C3\SC(=O)NC3=O)c2C)cc1	-36*	-2	-6	-1	10
Cc1cc(C)n(C(=O)CN(C)S(=O)(=O)c2ccc([N+](=O)[O-])cc2)n1	-12	1	-5	0	3
COc1ccc(NC(=O)C2CC(=O)NC3=C2C(=O)CC(C)(C)C3)cc1 (stereo unspecified)	-6	1	-2	0	2
COc1ccccc1CNC(=O)c1ccc(C)s1	-46*	-1	-5	-2	-1
CCN(C(=O)COC(=O)c1ccccc1SCC(=O)NC1CCCCCCC1)C1CCS(=O)(=O)C1 (stereo unspecified)	13	8	-1	1	0
COc1ccc(S(=O)(=O)N(CCc2ccccc2)CC(=O)Nc2cc(C)ccc2C)cc1	21	-4	-1	2	18
CCOc1ccc(CN(C)CC(=O)c2c(N)n(Cc3ccccc3)c(=O)n(CC)c2=O)cc1OC	6	6	-2	0	2
O=C(Nc1ccc2nc(SCC(=O)N3CCOCC3)sc2c1)c1ccc(Cl)cc1	-38*	-2	-2	0	4
O=C1NCCN(Cc2ccc(F)cc2)C1CC(=O)N1CC=C(c2ccccc2)CC1 (stereo unspecified)	11	8	2	1	1
COc1ccc(CN2CCC(C(=O)c3ccc(F)cc3)CC2)cc1	-46*	-10	-19	0	3
CC(C)c1ccc(S(=O)(=O)N2CCN(C(=O)C3CC3C)CC2)cc1 (stereo unspecified)	-13	-4	-4	0	6
N#C/C(=C\c1ccc(-c2ccc(Br)cc2)o1)C(=O)NCCc1c[nH]c2ccccc12	-34*	6	-6	1	3
CC(=NCCc1c(C)[nH]c2ccc(OCc3ccccc3)cc12)C1=C(O)CC(c2ccccc2)CC1=O (stereo unspecified)	-31*	2	2	1	9
Cc1cccnc1NC(=S)NC(=O)/C=C/c1ccccc1	-5	6	-7	-1	-2
CCOC(=O)CN(c1ccccn1)S(=O)(=O)c1ccccc1	10	-1	4	1	3
CCc1cccc(CN2CCC(CNC(=O)Nc3ccc(Cl)cc3)CC2)c1	-44*	0	-7	1	39*
COc1ccc(C)cc1NC(=O)CSc1ccc(-c2ccco2)nn1	-7	1	42*	-1	0
SMILES	D1 antag	TRHR enhancer	D1 potentiator	TRHR agonist	D1 ag
CC(=O)Nc1ccc(NC(=O)CSc2nnc(NC(=O)C3CC3)s2)cc1	-23	1	-10	1	1
Nc1nonc1C(=O)NCCNCc1cc(Br)ccc1OCc1ccccc1F	-10	2	-8	0	31*
COc1cc2c(c(OC)c1OC)-c1c(cc3c(c1O)OCO3)C[C@@H](C)[C@@H](C)C2	-15	-8	2	0	5
COc1ccc(CCn2cc(C#N)c(=O)[nH]c2=O)cc1OC	20	38*	-3	1	0
COc1ccc(C(=O)N/N=C/c2sc3ccccc3c2O)cc1	3	-3	-2	7	23
Cc1ccc(-c2csc(NC(=O)c3c(C)noc3C)n2)cc1	-14	2	5	-1	1
COc1ccc(C(=O)NCCOc2cccc(Oc3ccccc3)c2)cc1OC	-44*	-3	-5	2	15
CC1CCN(C(=O)C(=O)Nc2sc3c(c2C(=O)O)CC(C)(C)OC3)CC1	-58*	7	7	0	3
COc1ccc(NS(=O)(=O)c2c(C)[nH]c(=O)[nH]c2=O)cc1OC	4	4	-6	1	2
O=[N+]([O-])c1ccc(OCCCn2cncn2)cc1	11	-10	1	0	10
Cc1ccc(NC(=O)c2cc(S(=O)(=O)N3CCc4ccccc43)cn2C)cc1C	-45*	-2	-8	0	7
CCOc1ccc(N(C)S(=O)(=O)c2ccc3[nH]cc(C(=O)NCc4ccccc4)c(=O)c3c2)cc1	-11	37*	-2	0	1
Cc1cccc(NC(=O)CSc2nnc(-c3ccco3)o2)c1C	1	-3	2	0	0
COc1ccccc1NC(=S)N(Cc1cccnc1)Cc1ccccc1Cl	-13	-1	-3	0	1
O=C(CN1C(=O)CSc2ccc(C(F)(F)F)cc21)Nc1ccccc1	-5	-3	-3	3	30*
O=C(Nc1ccccc1C(=O)Nc1nnc(C(F)(F)F)s1)c1ccccc1Cl	-30*	-9	-3	2	26
COc1ccc(OC)c(C(=O)NC(CC(N)=O)c2ccc(NCCN3CCOCC3)c([N+](=O)[O-])c2)c1 (stereo unspecified)	-4	7	-2	0	3
O=C(NC1(c2ccccc2)CC1)C1CCC(=O)N(Cc2ccc(Cl)cc2)C1 (stereo unspecified)	-3	-2	-2	1	1
CCC(C)c1ccccc1OCCCNC1CCCC1 (stereo unspecified)	-34*	2	2	3	39*
Cc1ccccc1C(=O)Nc1ccc(N(C)C)c2ccccc12	-16	3	-12	-1	1
Nc1nc(-c2ccccn2)nc(N)c1Cc1ccccc1F	26	3	9	0	2
COc1ccc(/C=C/C(=O)OCn2c(SC)nnc(C)c2=O)cc1OC	10	6	6	0	4
CCOc1ccc(Sc2cc(C(=O)NCCCOC)c3ccccc3n2)cc1	4	-7	4	-1	-3
